For 39 compounds, outcome and AC50 results are on record in PubChem BioAssay (EPA / NIEHS).

“And” between values parts separate entries of the source, which are not always exact repeats. Equal values may be shown once. Inconclusive results are not listed. A structure can be active in one record and inactive in another. The source made the active and inactive calls. Rule for the calls: active = hit-call score of the fitted dose curve at least 0.9, where 1 is the maximum; inconclusive = response in the unintended direction; inactive = score below 0.9.

The AC50 is the midpoint of the concentration-response curve, whichever way the signal moves.

The assay can be described thus: ACEA_ER_AUC_viability: ACEA Biosciences xCELLigence Real-Time Cell Analysis on Estrogen Receptor Agonism for Viability (AID 2283782).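 Note: continuous compound exposure with impedance area under curve over 80 h; hit means loss of impedance signal meaning reduced cell growth or viability.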 The method, then: ACEA_ER is a cell-based, single-readout assay that uses T47D, a human breast cell line, with measurements taken at 80 hours after chemical dosing in a 96-well plate, although TO2 (mc0.srcf) used a 384-well plate. Differences in plate size can be ignored given data normalization.ACEA_ER_AUC_viability is one of two assay component(s) measured or calculated from the ACEA_ER assay. It is designed to make measurements of real-time cell-growth kinetics, a form of growth reporter, as detected with electrical impedance signals by Real-Time Cell Electrode Sensor (RT-CES) technology.Data from the assay component ACEA_ER_AUC_viability was analyzed in the positive analysis fitting direction relative to DMSO as the negative control and baseline of activity. Using a type of growth reporter, loss-of-signal activity can be used to understand changes in the viability. Furthermore, this assay endpoint can be referred to as a secondary readout, because this assay has produced multiple assay endpoints where this one serves a viability function. To generalize the intended target to other relatable targets, this assay endpoint is annotated to the cell cycle intended target family, where the subfamily is cytotoxicity.
The xCELLigence system Multi-E-Plate stations were used to measure the time-dependent response to chemicals. Each compound was tested in an eight-point, 1:4 serial dilution series starting at a maximum final concentration of 100 uM. A maximum starting concentration of 0.5% DMSO was present in the 100 uM chemical samples and was diluted along with the test article dilution series. The screen was performed in biological duplicate using two separate, 96-well, E-Plates 96 for each dilution series (n = 2). Positive controls (MG132 and E2) and a negative control (assay media) were tested in quadruplicate on each testing plate. Then, 0.5% and 0.125% DMSO were tested in duplicates in each plate to serve as solvent controls for the 2 highest concentrations of testing compounds: 100 uM and 25 uM. Reference compounds were tested with 8 concentrations with 1:5 serial dilutions. All screening was carried out by ACEA Biosciences, Inc. (San Diego, CA). T-47D cells purchased from ATCC were maintained in RPMI1640 media supplemented with 10% characterized fetal bovine serum (FBS). Before screening, T-47D cells were preconditioned in assay medium: phenol red-free RPMI1640 supplemented with 10% charcoal-stripped FBS. Cells were then detached and seeded in E-Plates 96 in assay medium. After overnight monitoring of growth once every hour, compounds were added to […] cells and remained in the medium until the end of the experiment. Cellular responses were then recorded once every 5 min for the first 5 h, and once every hour for an additional 100 h.
With `Nc1nc(N)nc(Cl)n1`, the outcome was inactive.
In the case of `c1ccc(-c2cccc(-c3ccccc3)c2)cc1`, the AC50 is 24.4 µM (active).
On to `COc1ccc(N)cc1`, for which the compound was called inactive and the AC50 was 52 µM (active).
In the case of `N#Cc1cccnc1`, the outcome was inactive.
As for `CCCCCCCCCCCCN(C)C`, the call was inactive.
On the same count and under the same terms, the value for `Cc1cc(Cl)ccc1O` was “inactive”.
For the compound `O=C1C=CC(=O)c2ccccc21`, the AC50 is 22.5 µM (active).
As for `CCOP(=S)(OCC)OP(=S)(OCC)OCC`, the outcome was inactive.
As to `O=c1[nH]c(=O)n(Cl)c(=O)n1Cl`, the compound was classed as inactive.
As for `O=[N+]([O-])c1cc([As](=O)(O)O)ccc1O`, the result was inactive.
`OC[P+](CO)(CO)CO`: the AC50 was 50 µM (active).
Consider `Oc1c(Br)cc(Br)cc1Br`, for which the compound was classed as inactive.
On to `CC(C)(C)c1ccccc1O`, for which the AC50 is 81.5 µM (active).
Turning to `Cc1c([N+](=O)[O-])c(C)c([N+](=O)[O-])c(C(C)(C)C)c1[N+](=O)[O-]`, the result was inactive.
Turning to `CC(C)(COCC1CO1)COCC1CO1` (stereo not given), the AC50 was 29.9 µM (active).
In the case of `O=[N+]([O-])c1cccc2ccccc12`, the outcome was inactive.
For the compound `N#CS`, the compound was called inactive.
As to `ClCCN1CCOCC1`, the AC50 is 31.6 µM (active).
With `O=S1OC[C@@H]2[C@H](CO1)[C@]1(Cl)C(Cl)=C(Cl)[C@@]2(Cl)C1(Cl)Cl` (stereo not given in full), the AC50 was 50 µM (active).
Regarding `CNC(=O)O/N=C/C(C)(C)S(C)(=O)=O`, the compound was called inactive.
Take `O=[N+]([O-])c1ccc(Cl)c([N+](=O)[O-])c1`: the AC50 was 1.55 µM (active).
Still for that read-out and setting: the value for `O=CCCl` was 10.3 µM (active).
On to `CC(O)(CS(=O)(=O)c1ccc(F)cc1)C(=O)Nc1ccc(C#N)c(C(F)(F)F)c1` (stereo not given), for which the result was inactive.
As for `Cc1ccccc1OP(=O)(Oc1ccccc1)Oc1ccccc1`, the AC50 is 62.9 µM (active).
The same measure, in the same setting: the value for `N#Cc1ccc(Cl)cc1` was 50 µM (active); that for `c1ccc2sc(SNC3CCCCC3)nc2c1` was 85.5 µM (active).
As for `N#CCC#N`, the outcome was inactive.
`Cc1ccc(CCl)cc1`: the AC50 is 40.7 µM (active).
On the same count and under the same terms, to `Cc1cc(Cl)ccc1N` belongs 80.8 µM (active) and 14.3 µM (active).
Consider `O=C(Cl)OCCOCCOC(=O)Cl`, for which the outcome was inactive.
With `CCC[CH2][Sn]([CH2]CCC)([CH2]CCC)[CH2]CCC`, the AC50 is 22 µM (active).
`O=[N+]([O-])c1ccccc1O`: the call was inactive.
Same read-out and setting: to `O=[N+]([O-])c1ccc(Nc2ccccc2)cc1` belongs “inactive”; to `CCC(C)(C#N)N=NC(C)(C#N)CC` (stereo not given), “inactive”; to `O=C(O)COc1ccc(Cl)cc1`, “inactive”.
The same measure, in the same setting: to `O=C(NC(=O)c1c(F)cccc1F)Nc1ccc(Cl)cc1` belongs “inactive”; to `O=C(CBr)c1ccc(O)cc1`, “inactive”.
With `O=C=Nc1ccc(Cl)cc1`, the AC50 is 29.9 µM (active).
On the same count and under the same terms, the value for `CCOCn1c(-c2ccc(Cl)cc2)c(C#N)c(Br)c1C(F)(F)F` was 50 µM (active).
